Reference: PubChem BioAssay
For some of these results: Potency and affinity values are given separately. The source made the active and inactive calls.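 How the source made its calls, unless noted: active means primary screen active and over 50% activation in each of two duplicate runs; inactive means the rest.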

Assays:
[1] = test system: TRPC4 beta (transient receptor potential cation channel C4), mouse; experiment: TRPC4 cation channel opening, retest – cell-based, Fluo4 calcium, HEK293 TRPC4beta/mu-opioid, duplicates, 10 µM, confirmation (AID 2426;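 active means fluorescence ratio normalized to control raised more than 50% in primary screen plus both repeat runs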); conditions: Fluo4 calcium fluorescence, at 10 µM; hits give high values
[2] = test system: transient receptor potential cation channel C4 beta (TRPC4), mouse; experiment: TRPC4 cation channel opening, second retest – cell-based, second round, Fluo4, HEK293 TRPC4beta/mu-opioid, 1 µM, confirmation (AID 2461); conditions: Fluo4 calcium fluorescence, at 1 µM; hits give high values
[3] = test system: TRPC4 (transient receptor potential cation channel C4 beta), mouse; experiment: potentiation of DAMGO EC20 TRPC4 response – cell-based, second round, Fluo-4, HEK293 TRPC4beta/mu-opioid, 1 µM, confirmation (AID 2554;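 active means primary screen hit whose fluorescence ratio, in both repeats, exceeds the weak agonist control mean by 3 SD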); conditions: DAMGO EC20, Fluo-4 calcium flux, at 1 µM; hits give high values
[4] = test system: TRPC4 beta (transient receptor potential cation channel C4), mouse; experiment: potentiation of DAMGO EC20 TRPC4 response – cell-based, Fluo-4, HEK293 TRPC4beta/mu-opioid, confirmation (AID 2555;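 active means primary screen hit whose calcium fluorescence ratio, in both repeats, exceeds the weak agonist control mean by 3 SD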); conditions: DAMGO EC20, Fluo-4 calcium flux, at 10 µM; hits give high values
[5] = target: Short transient receptor potential channel 4 (Mus musculus) (UniProt Q9QUQ5); experiment: blockers of DAMGO-evoked TRPC4 calcium flux – cell-based, Fluo4, HEK293 TRPC4beta/mu-opioid, confirmation (AID 2636;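 active means calcium signal cut by more than 3 SD below the full-agonist control yet still positive, in both repeats and the earlier primary screen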); conditions: at 10 µM; hits give high values
Short transient receptor potential channel 4 (Mus musculus), sequence (Q9QUQ5 whole entry, looked up): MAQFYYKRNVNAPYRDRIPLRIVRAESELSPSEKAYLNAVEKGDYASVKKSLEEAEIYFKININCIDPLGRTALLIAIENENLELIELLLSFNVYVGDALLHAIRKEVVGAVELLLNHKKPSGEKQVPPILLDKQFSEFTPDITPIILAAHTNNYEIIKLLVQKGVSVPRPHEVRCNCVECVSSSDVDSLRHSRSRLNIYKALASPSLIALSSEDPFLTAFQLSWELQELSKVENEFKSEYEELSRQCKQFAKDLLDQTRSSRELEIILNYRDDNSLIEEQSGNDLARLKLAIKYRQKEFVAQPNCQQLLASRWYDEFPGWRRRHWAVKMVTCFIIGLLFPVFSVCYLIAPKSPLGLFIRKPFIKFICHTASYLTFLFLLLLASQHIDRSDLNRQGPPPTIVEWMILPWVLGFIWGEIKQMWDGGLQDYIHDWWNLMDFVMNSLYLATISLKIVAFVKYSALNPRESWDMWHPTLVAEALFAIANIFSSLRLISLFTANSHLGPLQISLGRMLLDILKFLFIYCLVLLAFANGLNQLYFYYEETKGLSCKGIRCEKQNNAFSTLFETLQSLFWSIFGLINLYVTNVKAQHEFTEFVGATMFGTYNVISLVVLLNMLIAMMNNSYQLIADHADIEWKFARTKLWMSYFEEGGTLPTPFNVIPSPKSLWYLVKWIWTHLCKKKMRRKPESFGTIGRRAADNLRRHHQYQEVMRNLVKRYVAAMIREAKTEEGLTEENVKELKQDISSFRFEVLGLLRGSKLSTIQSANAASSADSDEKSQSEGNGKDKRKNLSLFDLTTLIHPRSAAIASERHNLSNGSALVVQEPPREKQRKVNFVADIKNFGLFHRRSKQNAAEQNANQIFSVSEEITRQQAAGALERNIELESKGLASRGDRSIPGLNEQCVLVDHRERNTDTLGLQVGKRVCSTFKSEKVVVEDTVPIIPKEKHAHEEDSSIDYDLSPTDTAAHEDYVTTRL

[6] = target: Short transient receptor potential channel 4 (Mus musculus) (UniProt Q9QUQ5); experiment: blockers of DAMGO-evoked TRPC4 calcium flux – cell-based, second round, Fluo4, HEK293 TRPC4beta/mu-opioid, 1 µM, confirmation (AID 2637;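 active means calcium signal ratio cut to more than 3 SD under the fully stimulated control mean yet still positive, in both repeats and the primary screen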;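 on inhibition: percent of integrated ratio relative to wells lacking test compound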); conditions: at 1 µM; hits give high values
[7] = target: Short transient receptor potential channel 4 (Mus musculus) (UniProt Q9QUQ5); experiment: calcium entry via TRPC4 opening agents – cell-based, HEK293 TRPC4/mu-opioid, Fluo-4 calcium, dose response (AID 434937;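 active means primary screen activator hit with a dose response curve and TRPC4 channel activation at any tested dose; inactive means no activation, no dose response, or not a primary hit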)
[8] = target: Short transient receptor potential channel 4 (Mus musculus) (UniProt Q9QUQ5); experiment: potentiation of DAMGO-evoked TRPC4 calcium signal – cell-based, HEK293 TRPC4/mu-opioid, Fluo-4 calcium, EC20 DAMGO, dose response (AID 434941;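 active means earlier screen potentiator hit that boosts the TRPC4 ion channel at some dose, with a dose response; inactive means no potentiation, no dose response, or not a prior hit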;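 further: calcium entry triggered by an EC20 dose of DAMGO at the co-expressed mu-opioid receptor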)
[9] = target: Short transient receptor potential channel 6 (Mus musculus) (UniProt Q61143); experiment: TRPC6 blockade by TRPC4 inhibitor hits – cell-based, HEK293, membrane potential dye, duplicate, selectivity assay for TRPC4 inhibitor project, confirmation (AID 434948;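 active means active in primary screen and both duplicates, each dropping signal beyond three positive-control SD with fluorescence still positive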); conditions: HEK293 TRPC6, membrane potential dye fluorescence, at 10 µM, stimulated with maximal-effect acetylcholine; hits give high values
Short transient receptor potential channel 6 (Mus musculus), sequence (Q61143 whole entry, looked up): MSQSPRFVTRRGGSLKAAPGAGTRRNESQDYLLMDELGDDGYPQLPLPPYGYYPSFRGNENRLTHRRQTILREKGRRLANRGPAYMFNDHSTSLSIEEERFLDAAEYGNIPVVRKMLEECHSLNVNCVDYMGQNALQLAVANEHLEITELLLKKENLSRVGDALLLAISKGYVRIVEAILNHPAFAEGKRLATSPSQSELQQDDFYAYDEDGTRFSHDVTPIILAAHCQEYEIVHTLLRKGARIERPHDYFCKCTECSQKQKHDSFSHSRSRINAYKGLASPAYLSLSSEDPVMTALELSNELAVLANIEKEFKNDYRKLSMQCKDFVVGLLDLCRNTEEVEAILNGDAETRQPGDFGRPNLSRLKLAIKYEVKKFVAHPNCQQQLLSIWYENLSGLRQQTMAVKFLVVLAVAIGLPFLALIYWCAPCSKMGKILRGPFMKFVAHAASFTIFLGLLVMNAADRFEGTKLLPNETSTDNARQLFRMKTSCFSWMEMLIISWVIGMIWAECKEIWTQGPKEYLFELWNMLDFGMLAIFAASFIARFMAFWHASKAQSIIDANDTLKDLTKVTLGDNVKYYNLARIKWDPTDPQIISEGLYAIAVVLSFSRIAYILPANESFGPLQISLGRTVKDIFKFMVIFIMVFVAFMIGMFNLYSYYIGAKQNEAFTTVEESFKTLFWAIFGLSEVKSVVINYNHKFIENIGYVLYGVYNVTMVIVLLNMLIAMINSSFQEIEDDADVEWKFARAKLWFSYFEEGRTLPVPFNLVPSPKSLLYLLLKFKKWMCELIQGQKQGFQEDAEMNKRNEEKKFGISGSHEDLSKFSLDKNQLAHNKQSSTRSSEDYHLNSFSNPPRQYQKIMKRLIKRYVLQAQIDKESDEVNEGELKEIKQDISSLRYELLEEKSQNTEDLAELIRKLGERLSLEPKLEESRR

[10] = target: Short transient receptor potential channel 6 (Mus musculus) (UniProt Q61143); experiment: TRPC6 opening by TRPC4 activator hits – cell-based, HEK293, membrane potential dye, duplicate, selectivity assay for TRPC4 activator project, confirmation (AID 434950;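 active means membrane potential signal rise above negative control mean plus 3 SD in both duplicates, also active in the earlier TRPC4 screen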); conditions: HEK293 TRPC6, membrane potential fluorescence, at 10 µM; activation: hits give high values; outcome: activation
[11] = target: Short transient receptor potential channel 6 (Mus musculus) (UniProt Q61143); experiment: positive modulators of mouse TRPC6 channel – HEK293 cells, membrane potential dye, duplicate, selectivity assay for TRPC4 potentiator project, confirmation (AID 434952;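 active means compound raising the membrane signal above positive-control mean plus 3 SD in both repeats, and a primary screen hit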); conditions: HEK293 TRPC6, membrane potential dye fluorescence, at 10 µM, maximal acetylcholine added after compound; hits give high values
[12] = target: Short transient receptor potential channel 4 (Mus musculus) (UniProt Q9QUQ5); experiment: calcium flux activators in TRPC4/5HT1a cells, counter-screen for TRPC4 activator project, cell-based, second counter screen, HEK293 TRPC4/5HT1a, Fluo-4 (AID 434977;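 active means calcium signal rise above buffer-control mean plus 5 SD in both duplicates, and also a hit in the primary screen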); conditions: Fluo-4 calcium flux, at 10 µM; hits give high values
[13] = serotonin-gated TRPC4 signal block – cell-based, second counter screen, HEK293 TRPC4/5HT1a, Fluo-4, counter-screen for TRPC4 inhibitor project, confirmation (AID 434978;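 active means primary screen active whose calcium signal fell more than 3 SD beyond the full-serotonin control mean in both duplicate plates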;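 on outcome: serotonin given first at submaximal then at maximal dose after compound preincubation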); conditions: Fluo-4 calcium flux, at 10 µM, serotonin added to trigger calcium flux; hits give high values
[14] = test system: TRPC4 (mouse), co-expressed with 5HT1a in HEK293; experiment: enhancement of serotonin-evoked TRPC4 response – cell-based, second counter screen, HEK293 TRPC4/5HT1a, Fluo-4, counter-screen for TRPC4 potentiator project, confirmation (AID 434979;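 active means signal rise over 3 SD above mean of control wells given weak agonist, in both repeats and first screen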); conditions: Fluo-4 calcium flux, at 10 µM, serotonin added at its EC20 dose; hits give high values
[15] = nonspecific calcium rise without TRPC4 – cell-based, HEK293 mu-opioid receptor line, counter-screen for TRPC4 activator project, confirmation (AID 449723;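 active means hit in primary screen, with calcium signal over 5 SD above buffer well mean in both duplicates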;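 further: counter screen cells carry the mu-opioid receptor alone and lack TRPC4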); conditions: HEK293 mu-opioid cells, Fluo-4 calcium fluorescence, at 10 µM; hits give high values
[16] = nonspecific potentiation of DAMGO calcium response – cell-based, HEK293 mu-opioid receptor line, counter-screen for TRPC4 allosteric potentiator project, confirmation (AID 449724;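 active means calcium signal rise more than 3 SD above the low-dose agonist control mean, in both duplicate plates and the primary screen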); conditions: HEK293 mu-opioid receptor cells, Fluo-4 calcium flux, at 10 µM, compound added before EC20 DAMGO stimulus; hits give high values

SMILES | outcome [1] | outcome [2] | outcome [3] | outcome [4] | inhibition [5] | inhibition [6] | outcome [7] | outcome [8] | outcome [9] | outcome [10] | outcome [11] | outcome [12] | inhibition [13] | outcome [14] | outcome [15] | outcome [16] | outcome [13] | outcome [6] | inhibition [9]
O=C(Cn1c(NCCCO)nc2ccccc21)c1ccc(Br)cc1 | inactive | inactive | inactive | inactive | 88% (active) | 52% (active) | inactive | inactive | inactive | inactive | inactive | inactive | 28.7% (active) | inactive | inactive | inactive | – | – | –
N/C(Cc1cccc2ccccc12)=N\OC(=O)c1cccs1 | inactive | inactive | inactive | inactive | 54% (active) | 55% (active) | inactive | inactive | inactive | inactive | inactive | inactive | – | inactive | inactive | inactive | inactive | – | –
N#CCCn1cc(CNCc2ccccc2)c(-c2cccc([N+](=O)[O-])c2)n1 | inactive | inactive | inactive | inactive | 65% (active) | 36% (active) | inactive | inactive | inactive | inactive | inactive | inactive | 30.7% (active) | inactive | inactive | inactive | – | – | –
CCC1(C(=O)c2ccccc2)C(c2ccc([N+](=O)[O-])cc2)C1(C(=O)OC)C(=O)OC (stereo unspecified) | inactive | inactive | inactive | inactive | 71% (active) | – | inactive | inactive | inactive | inactive | inactive | inactive | – | inactive | inactive | inactive | inactive | inactive | –
OCC(Cc1ccccc1)NCc1ccccc1C(F)(F)F (stereo unspecified) | inactive | inactive | inactive | inactive | 60% (active) | – | inactive | inactive | inactive | inactive | inactive | inactive | – | inactive | inactive | inactive | inactive | inactive | –
Clc1cccc(C[n+]2cc(-c3ccccc3)n3c2CCC3)c1 | inactive | inactive | inactive | inactive | 95% (active) | 51% (active) | inactive | inactive | inactive | inactive | inactive | inactive | 15.5% (active) | inactive | inactive | inactive | – | – | –
Cc1cc(C)nc(NC(N)=NC2CCCCC2)n1 | inactive | inactive | inactive | inactive | 92% (active) | 43% (active) | inactive | inactive | inactive | inactive | inactive | inactive | 21.9% (active) | inactive | inactive | inactive | – | – | –
Cc1cc(N2CCC(C)CC2)nc2cccc(O)c12 | inactive | inactive | inactive | inactive | 95% (active) | 83% (active) | inactive | inactive | – | inactive | inactive | inactive | – | inactive | inactive | inactive | inactive | – | 59% (active)
CC(C)C1=Nc2cccc3cccc(c23)N1 | inactive | inactive | inactive | inactive | 95% (active) | 49% (active) | inactive | inactive | inactive | inactive | inactive | inactive | 17.1% (active) | inactive | inactive | inactive | – | – | –
O=C(NCCN1CCOCC1)c1cc2sccc2n1Cc1ccc(F)cc1 | inactive | inactive | inactive | inactive | 74% (active) | 49% (active) | inactive | inactive | inactive | inactive | inactive | inactive | 33.8% (active) | inactive | inactive | inactive | – | – | –
O=C(c1ccc(Cl)c(Cl)c1)N(Cc1ccco1)c1ccc(O)cc1 | inactive | inactive | inactive | inactive | 94% (active) | – | inactive | inactive | inactive | inactive | inactive | inactive | 32% (active) | inactive | inactive | inactive | – | inactive | –
CCn1nc(C)c(CN2CCCC(CO)(Cc3cccc(Cl)c3)C2)c1C (stereo unspecified) | inactive | inactive | inactive | inactive | 90% (active) | 49% (active) | inactive | inactive | inactive | inactive | inactive | inactive | – | inactive | inactive | inactive | inactive | – | –
NS(=O)(=O)c1ccc(Nc2nc(-c3ccc(O)cc3O)cs2)cc1 | inactive | inactive | inactive | inactive | 98% (active) | 47% (active) | inactive | inactive | inactive | inactive | inactive | inactive | – | inactive | inactive | inactive | inactive | – | –
COc1ccc(C(c2nnnn2C2CCCC2)N2CCN(c3ccccc3)CC2)cc1 (stereo unspecified) | inactive | inactive | inactive | inactive | 52% (active) | – | inactive | inactive | inactive | inactive | inactive | inactive | – | inactive | inactive | inactive | inactive | inactive | –
CC(Oc1ccc(Cl)cc1Cl)c1nc(-c2ccccn2)no1 (stereo unspecified) | inactive | inactive | inactive | inactive | 89% (active) | 53% (active) | inactive | inactive | inactive | inactive | inactive | inactive | 22.7% (active) | inactive | inactive | inactive | – | – | –
CC(=O)OCCCN1C(=O)c2cccc3cc(Br)cc(c23)C1=O | inactive | inactive | inactive | inactive | 96% (active) | 55% (active) | inactive | inactive | inactive | inactive | inactive | inactive | 14.5% (active) | inactive | inactive | inactive | – | – | –
